# Compounds with a hit are over-represented: about 3.9% of the library has one in this group of screens.
# Bead autofluor: compound fluorescence in toxin protease inhibitor counterscreen; compound autofluorescence counterscreen, microsphere flow cytometry; stronger effect = higher value; fluorescence intensity (test concentration not listed); actives 3.1% (n = 360,000); AID 624483; in the data active = fluorescence intensity above about 16000
# CCHF vOTU inh-1: blocks the CCHF virus ovarian tumor domain protease | CCHFV vOTU protease, Pep-AMC fluorescence | inhibition, % at 11.5 µM | actives 0.55% (n = 370,000) | AID 651958; also: 0% = vehicle wells with enzyme and 100% = no enzyme wells
# BoNT F protease: blocks Botulinum neurotoxin F light chain protease; inhibition, % at 10 µM; Multiplex microsphere protease cleavage assay, flow cytometry; actives 0.22% (n = 360,000); in the data active = inhibition above about 35%, passing the limit was not always enough; also: plate controls were buffer without enzyme for full effect and enzyme alone for no effect
# Anthrax LF inh2: blocks Bacillus anthracis lethal factor protease; multiplex microsphere protease cleavage assay, LF; inhibition, % at 10 µM; actives 0.12% (n = 360,000); in the data active = inhibition above about 30%; also: plate controls were buffer without enzyme for full effect and enzyme alone for no effect
# Target sequence (P15917 whole entry, looked up): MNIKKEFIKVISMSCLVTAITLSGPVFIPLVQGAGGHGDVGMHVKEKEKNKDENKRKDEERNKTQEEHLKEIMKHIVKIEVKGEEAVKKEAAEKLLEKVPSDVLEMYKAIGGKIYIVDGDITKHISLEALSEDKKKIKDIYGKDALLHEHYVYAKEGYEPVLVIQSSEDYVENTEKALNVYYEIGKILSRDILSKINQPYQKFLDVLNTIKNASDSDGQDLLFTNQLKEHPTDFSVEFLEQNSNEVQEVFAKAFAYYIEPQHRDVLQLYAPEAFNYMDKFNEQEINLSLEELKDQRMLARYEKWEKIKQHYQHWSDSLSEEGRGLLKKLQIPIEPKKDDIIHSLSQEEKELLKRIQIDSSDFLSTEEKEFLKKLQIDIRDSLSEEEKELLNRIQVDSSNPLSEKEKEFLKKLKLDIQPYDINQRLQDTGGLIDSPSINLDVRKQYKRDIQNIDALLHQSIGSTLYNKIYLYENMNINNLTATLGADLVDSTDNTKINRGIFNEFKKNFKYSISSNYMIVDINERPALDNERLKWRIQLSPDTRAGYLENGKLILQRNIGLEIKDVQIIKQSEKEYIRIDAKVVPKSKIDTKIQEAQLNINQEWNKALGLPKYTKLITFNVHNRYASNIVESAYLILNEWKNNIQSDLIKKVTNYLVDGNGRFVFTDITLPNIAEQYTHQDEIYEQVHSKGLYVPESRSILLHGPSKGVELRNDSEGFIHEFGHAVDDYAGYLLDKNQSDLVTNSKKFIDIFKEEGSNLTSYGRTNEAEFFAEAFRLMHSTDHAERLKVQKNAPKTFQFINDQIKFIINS
# 3CLpro inhibitor: SARS-CoV 3CLpro protease inhibition. P0C6X7. recombinant SARS-CoV 3CLpro, quenched FRET peptide cleavage. inhibition, % at 6 µM. actives 0.14% (n = 290,000). AID 1706; in the data active = inhibition above about 12%
# BoNT-A LC inh2: blocks Botulinum neurotoxin A light chain protease; actives 0.17% (n = 360,000); multiplex microsphere protease substrate cleavage, flow cytometry; inhibition, % at 10 µM; AID 588499; in the data active = inhibition above about 30%; also: plate controls were buffer without enzyme for full effect and enzyme alone for no effect
# CCHF vOTU inh-2: CCHFV vOTU protease inhibition, confirmation | Recombinant CCHFV vOTU, Pep-AMC fluorescence | shares compounds with CCHF vOTU inh-1 | actives 17% (n = 1,900) | AID 686976 | inhibition, % at 11.5 µM
# * = called active by the depositor; . = not tested or not shown. Rule as the data show it, unless noted: active = inhibition above about 30%; inactive = the rest.
SMILES,Bead autofluor,CCHF vOTU inh-1,BoNT F protease,Anthrax LF inh2,3CLpro inhibitor,BoNT-A LC inh2,CCHF vOTU inh-2
C=CC[C@@H](CC(=O)N(CCO)Cc1ccccc1)C(=O)NC[C@H](OC(=O)[C@@H](CC=C)CC(=O)OC(C)(C)C)c1ccccc1,2855,37*,5,2,.,0,11
Cc1ccc(C=Nc2ccccc2C(N)=O)o1,2512,11,-1,0,2,0,.
COC1C(OC(=O)/C=C/C=C/C=C/C=C/C(=O)O)CCC2(CO2)C1C1(C)OC1CC=C(C)C (stereo not drawn) (tested in a mixture with another compound),3629,30*,-7,-5,.,0,3
O=C(NCC1CCCO1)C1CCN(C2CCN(C(=O)Cc3ccsc3)CC2)CC1 (stereo not drawn),4558,-17,-4,-1,0,-1,.
COCCSc1ccccc1C(=O)N1CCc2ccccc21,3694,12,9,-6,6,-2,.
COCCN(C(=O)/C=C/c1ccccc1)c1nnc(-c2cccnc2)s1,3368,2,-4,-9,1,-1,.
O=C1CCn2c1c(O)c1ccccc1c2=O,3237,95*,-10,-4,.,0,34*
CCN1C(=O)N[C@@H](c2cccs2)C(C(=O)OC)=C1C,4040,8,1,4,.,0,.
O=C(CN1CCN(S(=O)(=O)c2ccccc2)CC1)NCc1ccccc1,6644,5,-9,-3,-10,-6,.
COC(=O)c1cc(OC)c(OC)cc1NC(=O)c1cccc(OC)c1OC,4510,0,-4,6,6,1,.
CC1=NN(c2ccc(Cl)c(C(=O)O)c2)C(=O)C1,2252,16,-3,-2,1,0,.
Cc1ccccc1-n1c(/C=C/c2ccccn2)nc2ccccc2c1=O,3765,32*,8,9,-1,-2,0
Cc1ccc(C2=CC(=O)CC(C)(C)C2=O)cc1,.,-7,.,.,.,.,.
CC(=O)Nc1ccccc1OC(=O)N(C)C,15505,5,4,1,0,2,.
CCCCC(=O)Nc1ccc2c(c1)nc1n2CCSC1,4261,-5,21,9,-3,7,.
CCn1c(=O)c(C(C)=O)nc2ccccc21,2869,13,4,0,-2,2,.
CCCCN(C=O)c1c(CC)nc2ccc(C(=O)NCCOc3ccc(OC)cc3)cn12,3842,-12,1,-2,.,0,.
CC1(C)CC(C(CCN(Cc2ccccc2)C(=O)c2ccco2)c2ccc(F)cc2)CCO1 (stereo not drawn),2530,33*,-4,-1,2,0,-2
O=C(NCC(=O)N1CCN(S(=O)(=O)c2cccs2)CC1)c1ccc(Cl)cc1,2621,6,0,-3,2,0,.
Cc1cc(C)c(S(=O)(=O)Nc2nnc(CC(C)C)s2)c(C)c1,3687,30*,3,11,6,1,-17
CCc1ccc(/C=N/NC(=O)Cc2ccc(OC)c(OC)c2)s1,6352,-1,-9,2,1,-1,.
CCCCCCc1nc(C(N)=O)c2[nH]c(=O)n(-c3ccc(OC)cc3OC)c2n1,4485,30*,6,2,4,0,2
Cc1ccc(-n2c3nc(=O)[nH]c(=O)c-3cc3cc([N+](=O)[O-])ccc32)cc1C,2562,31*,-2,-1,1,0,-4
O=C1CCCc2ccccc2N1Cc1ccccc1,5752,3,-1,-9,8,0,.
Cc1ccc(S(=O)(=O)N2CCOCC2)cc1NC(=O)CSc1nnnn1C,3814,10,-4,-4,3,-1,.
SMILES,Bead autofluor,CCHF vOTU inh-1,BoNT F protease,Anthrax LF inh2,3CLpro inhibitor,BoNT-A LC inh2,CCHF vOTU inh-2
CC[C@@H]1C=C(C(=O)O)[C@H](c2ccc(Cl)cc2)N1S(=O)(=O)c1ccc(C)cc1,3723,32*,3,-4,.,0,-15
COC(=O)c1ccc(Cn2ccc3ccc(-c4ccc5ccn(C(=O)c6cccc(OC)c6)c5c4)cc32)cc1,.,0,.,.,.,.,.
O=C(O)c1cc(O)c2c(c1)[C@H]([C@H]1c3cc(C(=O)O)cc(O)c3C(=O)c3c(O[C@@H]4O[C@H](CO)[C@@H](O)[C@H](O)[C@H]4O)cccc31)c1cccc(OC3O[C@H](CO)[C@@H](O)[C@H](O)[C@H]3O)c1C2=O (stereo partly drawn),4861,118*,-9,-10,.,-6,107*
CCOc1ccc(NC(=NCc2ccc3c(c2)OCO3)SC2CC(=O)N(c3ccc(C(=O)O)cc3)C2=O)cc1 (stereo not drawn),2594,30*,-5,2,9,0,7
COc1ccc(Cl)cc1NC(=O)C1CCCN(c2cc(C)nc3ncnn23)C1 (stereo not drawn),9706,2,-3,-2,-3,0,.
O=C(O)c1ccc(NC2=C(n3nnc4ccccc43)C(=O)c3ccccc3C2=O)cc1,3699,87*,11,-2,1,-1,89*
O=C(CN1CCN(S(=O)(=O)/C=C/c2ccccc2)CC1)Nc1ccccc1N1CCOCC1,.,8,.,.,4,.,.
CCCCCCCCN1C(=O)[C@@H](CC(=O)NCCCOC)C[C@@]2(C(=O)OC)C1=C[C@H](COCc1ccccc1)O[C@@H]2C,.,15,.,.,.,.,.
Fc1ccc(Nc2cncc(-c3ccsc3)c2)cc1Cl,4175,94*,-5,2,.,0,14
Cc1c(N=C2C=CC(=O)c3ccccc32)c(=O)n(-c2ccccc2)n1C,4194,90*,-10,-4,-1,-1,-6
O=C(O)CSc1cc(NS(=O)(=O)c2cccc([N+](=O)[O-])c2)c2ccccc2c1O,4544,108*,-1,0,3,0,99*
CCNC(=O)C1(C)CCN(C(=O)c2ccc(OC)cc2OC)C1 (stereo not drawn),2982,1,6,0,.,0,.
CC1=Nc2ccccc2/C1=C/c1sc(=S)n(-c2cccc(C(=O)O)c2)c1O,3102,36*,-1,1,-6,2,26
Nc1ncnc2c1ncn2[C@@H]1O[C@H](CNC(=O)OC[C@@H](N)Cc2ccccc2)[C@@H](O)[C@H]1O,5853,3,-6,3,.,0,.
COC(=O)C1C(O)=C(C=Nc2ccc(N)cc2)C(=O)CC1(C)C (stereo not drawn),8440,40*,-2,-16,0,0,-4
CCOc1ccccc1CNC(=O)C1CCN(c2nnc(C)c3c(C)n(-c4ccc(C)cc4)nc23)CC1,12373,19,11,4,-1,-2,.
Cc1ccc(S(=O)(=O)N(Cc2cc3cc4c(cc3[nH]c2=O)OCCO4)CC2CCCO2)cc1 (stereo not drawn),5215,38*,3,-5,-3,0,-27
O=C(CSc1nc2ccccc2c(=O)n1Cc1ccccc1)NCc1ccco1,10801,-6,-2,-2,-3,0,.
O=C(NC(=S)Nc1ccccc1N1CCCC1)c1ccccc1Br,4620,34*,10,-2,-3,-1,30*
Cc1cccc(C(=O)NCCN(C)C)c1,2855,4,-2,-2,0,1,.
COc1ccc2ccc3c(c2c1)N=C[C@]1(O3)N(C)c2ccccc2C1(C)C,3546,46*,3,-3,0,0,-3
COc1ccc(C(=O)CSc2nnc(CNc3ccc(C)cc3C)n2Cc2ccco2)cc1,5007,0,-6,4,3,-1,.
O=c1[nH]c(Nc2ccccc2Cl)cc2ccccc12,4265,94*,-2,-4,.,0,-71

# Source: PubChem BioAssay
